Shown is part of a subset that was picked to be rich in hits.
TbPYK inhibitor: inhibitors of Trypanosoma brucei pyruvate kinase; 0.12% of 410,000 active; AID 624173; Q57TT1; Potency, µM (highest dose often 76.8 µM), for inactives: at the top dose activity, negative = inhibition, hits mostly inhibitors; TbPYK enzyme, Kinase-Glo Plus ATP luminescence, 45 min; also: potency is read from the fitted curve at half-maximal effect; % is scaled to controls: 0 for no effect and ±100 for the full control effect; nearly all actives have a fitted effect of over 50% in size
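Assay buffer: 50 mM TEA pH 7.2, 100 mM KCl, 10 mM MgCl2, 0.05% BSA, 0.01% Tween-20. Pyruvate kinase from T. brucei plus substrate met compound, then ADP (130 uM final). Luminescence was read post 45 min RT.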
Sm TGR block: blocks Schistosoma mansoni thioredoxin glutathione reductase; purified TGR, DTNB reduction, TNB absorbance 405 nm; Potency, µM (doses to about 114 µM), inactives show at the highest dose activity change, negative = inhibition, hits mostly inhibitors; 3% of 360,000 active; also: potency is read from the fitted curve at half-maximal effect; % is scaled to controls: 0 for no effect and ±100 for the full control effect; nearly all actives have a fitted effect of over 60% in size
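TGR 20 nM + NADPH 100 uM (dispensed conc.), cpd preinc 15 min RT; start with NADPH (500 uM addition) then DTNB (15 mM addition). Kinetic TNB absorbance, 405 nm filter. Four-parameter Hill fit across titration.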
CHX counter: affects cycloheximide protein synthesis inhibition readout, counter-screen | cell reporter, cycloheximide protein synthesis inhibition counterscreen | max response, % | 12% of 300,000 active | AID 2314; in the data active = max response mostly above about 13%, no sharp cut-off; inactive = mostly below about 14%; also: read at 38.3 µM for the half of the compounds with a filed dose; 0% is about no effect
LmPK inh: blocks Leishmania mexicana pyruvate kinase activity; Q27686; purified LmPK, Kinase-Glo ATP luminescence, 1 h; 0.37% of 290,000 active; Potency, µM (titrated, usually from 57.5 µM), for the others: at the highest dose activity change, negative = inhibition, hits mostly inhibitors; AID 1721; also: potency is read from the fitted curve at half-maximal effect; % is scaled to controls: 0 for no effect and ±100 for the full control effect
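Kinase-Glo luminescence read after 1 h RT reaction of 0.1 nM LmPK with 0.5 mM PEP and 0.1 mM ADP. Activity scaled between uninhibited and enzyme-free controls.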
FBPA Giardia inh: blocks Giardia fructose-bisphosphate aldolase activity | Potency, µM (titrated, usually from 59.6 µM), without a hit: at the top dose activity, negative = inhibition, actives largely listed as inhibitors | purified Giardia FBPA | AID 2451 | 0.71% of 290,000 active; also: potency is read from the fitted curve at half-maximal effect; % is scaled to controls: 0 for no effect and ±100 for the full control effect; nearly all actives have a fitted effect of over 55% in size
Target sequence (A8B2U2 whole entry, looked up): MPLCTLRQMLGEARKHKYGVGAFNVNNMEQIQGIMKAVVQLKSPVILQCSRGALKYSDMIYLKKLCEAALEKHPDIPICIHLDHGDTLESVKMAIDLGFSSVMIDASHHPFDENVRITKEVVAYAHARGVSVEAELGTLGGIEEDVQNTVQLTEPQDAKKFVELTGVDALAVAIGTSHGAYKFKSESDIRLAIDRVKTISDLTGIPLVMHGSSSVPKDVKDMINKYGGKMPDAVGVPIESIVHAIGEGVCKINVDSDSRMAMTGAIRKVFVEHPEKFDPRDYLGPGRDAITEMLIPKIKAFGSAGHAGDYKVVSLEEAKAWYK
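40 nM FBPA preincubated 10 min at RT with compound (up to 57.5 uM final), then substrate plus GAPDH/TPI/NAD/arsenate coupling and diaphorase/resazurin added. Fluorescence read after 20 min at RT, 525/598 nm.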
Shiga inhibitor: inhibitors of Shiga toxin in Vero cells. Vero cells, Shiga toxin protein synthesis inhibition reporter. inhibition, % at 38.7 µM. 9.2% of 290,000 active; in the data active = inhibition mostly above about 28%, no sharp cut-off; inactive = mostly below about 43%; also: 0% is about no effect
The depositor's hits bear a star; [ ] = dose if it differs, or a comment. Unless noted, calls follow the shape of the dose curve; as a rule, active = well fitted curve in the direction sought with a large enough effect; inconclusive = small, poorly fitted or top-dose-only effect, or another doubt; inactive = no such curve, though single readings can be large; an effect the other way counts as inactive or inconclusive.

Screening O=C(Nc1sc2c(c1C(=O)NCC1CCCO1)CCCC2)c1cccs1 (stereo not given) returned TbPYK inhibitor 2.9%, Sm TGR block 0.0%, CHX counter -1.1, LmPK inh 3.2%, FBPA Giardia inh -3.7% and Shiga inhibitor -6.4.
`Cc1c(CCC(=O)NCCc2ccccc2F)c(=O)oc2cc(O)ccc12` gave TbPYK inhibitor -4.9% and Sm TGR block 13.9%.
For COCC(=O)N1CCC2(CC1)CN(C(=O)Nc1cccc(C#N)c1)C2 the results were TbPYK inhibitor -4.4% and FBPA Giardia inh 3.2%.
Screening O=C(Oc1ccccc1)N1CCC2(CC1)CCN(c1ccncc1)CC2 returned TbPYK inhibitor -1.6% and FBPA Giardia inh 7.2%.
Cn1cc(Br)c(C(=O)NNC(=O)c2ccc(Br)cc2)n1 was read as TbPYK inhibitor -5.4%, Sm TGR block -2.0%, CHX counter 35.3*, LmPK inh -0.8%, FBPA Giardia inh 0.0% and Shiga inhibitor active.
`CCCc1cc(=O)[nH]c(SCC(=O)Nc2ccc(OCc3ccccc3)cc2)n1` gave TbPYK inhibitor 2.2% and Sm TGR block 6.2%.
Screening O=C(Nc1cccc(-n2cccn2)c1)C1CCCN(Cc2ccccc2F)C1 (stereo not given) returned TbPYK inhibitor -14.4%, Sm TGR block -2.7%, CHX counter -4.8, LmPK inh -3.9% and Shiga inhibitor -1.5.
`O=C(CSc1nnc(-c2ccc(O)cc2)o1)Nc1ccc2c(c1)OCCO2` gave TbPYK inhibitor -1.6%, Sm TGR block 1.4%, CHX counter 24.8*, LmPK inh 5.2%, FBPA Giardia inh -0.9% and Shiga inhibitor 39.0*.
For CC(=O)c1ccc(OC(=O)Oc2ccc(C(C)=O)cc2)cc1 the results were TbPYK inhibitor -0.5%.
Screening CCS(=O)(=O)c1oc(-c2ccc(F)cc2)nc1S(=O)(=O)c1ccc(Br)cc1 returned TbPYK inhibitor 2.8% and Sm TGR block 0.631µM*.
For COc1cccc(NC(=O)N2CCc3ccccc3C2)c1 the results were TbPYK inhibitor -2.1%, Sm TGR block 2.6%, CHX counter 70.5*, LmPK inh -12.5% and Shiga inhibitor 91.3*.
For [O-][n+]1c(/C=C/c2ccccc2)ccc2ccccc21 the results were TbPYK inhibitor -14.3%, Sm TGR block 0.4%, CHX counter 28.7*, LmPK inh inconclusive, FBPA Giardia inh -0.6% and Shiga inhibitor 30.9*.
CC(=O)Nc1ccc(NC(=O)c2ccc(COc3ccccc3)cc2)cc1 was read as TbPYK inhibitor -2.6%, Sm TGR block -19.8%, CHX counter -1.1, LmPK inh 5.4%, FBPA Giardia inh 3.5% and Shiga inhibitor 21.2.
`O=C(Cc1ccccc1)c1nc2ccccc2s1` gave TbPYK inhibitor -2.5%, Sm TGR block -34.8%, CHX counter 74.4*, LmPK inh -6.4%, FBPA Giardia inh -25.3% and Shiga inhibitor 131.1*.
`O=C(O)C1(c2ccccc2)CCN(S(=O)(=O)c2ccc(Br)cc2)CC1` gave TbPYK inhibitor -0.5%, Sm TGR block 89.1µM*, CHX counter -3.0, LmPK inh 7.5% and FBPA Giardia inh 15.5%.
`Cc1nc2c(=O)n(C)c(=O)n(C)c2nc1Cl` gave TbPYK inhibitor 3.0%, Sm TGR block 6.31µM*, CHX counter -6.7, LmPK inh -2.9%, FBPA Giardia inh 14.0% and Shiga inhibitor -13.4.
COc1cccc(C2CCCCN(C)C2=O)c1 (stereo not given) was read as TbPYK inhibitor -7.7%, Sm TGR block 2.7%, CHX counter -2.6, LmPK inh 0.6%, FBPA Giardia inh -0.4% and Shiga inhibitor 7.2.
Screening O=C(Nc1ccc(F)cc1)C(Sc1nc2ccccc2[nH]1)c1ccccc1 (stereo not given) returned TbPYK inhibitor -8.0%, Sm TGR block -0.5%, CHX counter -1.1, LmPK inh -2.4%, FBPA Giardia inh 0.2% and Shiga inhibitor 9.8.
Screening O=C(Cn1cc([N+](=O)[O-])cn1)N1CCc2ccccc21 returned TbPYK inhibitor -7.8%, Sm TGR block -23.7%, CHX counter -4.2, LmPK inh -2.4%, FBPA Giardia inh -0.3% and Shiga inhibitor 2.1.
For O=C(c1cc2cc(Cl)ccc2[nH]1)N1CCCCC1 the results were TbPYK inhibitor -2.5%, Sm TGR block -0.1%, CHX counter 24.7*, LmPK inh -6.5%, FBPA Giardia inh -1.5% and Shiga inhibitor 26.7.
Screening COC(=O)[C@@H]1C[C@@]2(O)[C@@H](O)[C@@H](O)[C@@H](O)C[C@H]2N1Cc1ccc(C(C)(C)C)cc1 returned FBPA Giardia inh 6.0%.
`O=C(c1cccc(S(=O)(=O)N2CCc3ccccc32)c1)N1CCN(c2ccccc2)CC1` gave TbPYK inhibitor 0.4% and Sm TGR block 39.8µM*.
`CC(C)(C)C(=O)/C=c1\[nH]c(=O)/c(=C\c2ccc(F)cc2)s1` gave TbPYK inhibitor -4.3%, Sm TGR block -11.2%, CHX counter 11.2*, LmPK inh -5.1%, FBPA Giardia inh 5.8% and Shiga inhibitor 17.8.
Screening Cc1ccc(OCCCC(=O)NNC(=O)c2ccccn2)cc1 returned TbPYK inhibitor 5.3%.
O=C(Nc1ccccc1C(=O)Nc1ccccc1)c1ccccc1F was read as TbPYK inhibitor 2.9%, Sm TGR block -1.9%, CHX counter -4.6, LmPK inh 2.8%, FBPA Giardia inh -1.8% and Shiga inhibitor -3.8.
`CCN(C(=O)c1cc2c(s1)-c1c(C)cccc1OC2)c1ccccc1F` gave TbPYK inhibitor -1.3% and Sm TGR block -0.2%.
Screening CCC(=O)Nc1ccc(/C(C)=N\NC(=O)c2ccc(C)s2)cc1 returned TbPYK inhibitor -2.0%, Sm TGR block 6.1%, CHX counter 15.0*, LmPK inh 0.1%, FBPA Giardia inh 6.8% and Shiga inhibitor 21.5.
For FC(F)(F)c1cccc(NC(=S)NCc2ccc(Cl)cc2)c1 the results were TbPYK inhibitor 3.8%, Sm TGR block -0.6%, CHX counter -1.6, LmPK inh 1.3%, FBPA Giardia inh -5.0% and Shiga inhibitor 10.9.
For O=C(Nc1ccc(F)cc1)c1ccc(NC(=O)C2CCCO2)cc1 (stereo not given) the results were TbPYK inhibitor 0.6%, Sm TGR block -8.8%, CHX counter 21.2*, LmPK inh -5.5%, FBPA Giardia inh -5.3% and Shiga inhibitor 73.1*.
`CCN(C(=O)Cn1c(SCc2ccccc2F)nc2cccnc21)c1ccccc1` gave TbPYK inhibitor 3.1% and Sm TGR block -9.0%.
Screening COc1ccc([C@@H]2CC(=O)c3c(O)cc(O[C@@H]4O[C@H](CO[C@@H]5O[C@@H](C)[C@H](O)[C@@H](O)[C@H]5O)[C@@H](O)[C@H](O)[C@H]4O)cc3O2)cc1 returned CHX counter -2.7, FBPA Giardia inh -0.1% and Shiga inhibitor -17.7.
Screening Cc1noc(NS(=O)(=O)c2ccc(N/C=C\C(=O)c3ccncc3)cc2)c1C returned TbPYK inhibitor -4.3%, Sm TGR block -1.3%, CHX counter -2.9, LmPK inh -0.3%, FBPA Giardia inh 11.4% and Shiga inhibitor -4.6.

Screening data: PubChem BioAssay, National Center for Advancing Translational Sciences (NCATS)
